Reference: the supplement of paper PMC7156485
± gives the standard deviation of the averaged measurements.

Tests used:
Conditions in all cases: concentration: 10 µM; 24 h
HCC1569 [1] = experiment: cell number relative to DMSO (% of DMSO); higher = more cells (less growth inhibition / toxicity)
In short: (§1)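 Cells were seeded at 800 per well in 384-well plates with RPMI containing 10% FBS; both HCC1569 and TDF lines were used. Compounds were added at 10 µM for 24 h at 37 °C, in triplicate, before fixation in 3.7% formaldehyde and staining with a rabbit anti-H1.0 antibody, an AlexaFluor 647 secondary and DAPI. H1.0 nuclear intensity or cell number is reported as percent of the plate control using the median of replicates, and HCC1569 values were smoothed for positional effects.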

TDF [2] = experiment: as above
In short: as §1

TDF [3] = experiment: H1.0 immunofluorescence intensity relative to DMSO (% of DMSO); higher = stronger H1.0 induction, active = 120 or more
In short: as §1

HCC1569 [4] = experiment: H1.0 immunofluorescence intensity relative to DMSO (% of DMSO); higher = stronger H1.0 induction, active = 140 or more
In short: as §1
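Wherever H1.0 immunofluorescence intensity relative to DMSO is given: TDF is a line of transformed human dermal fibroblasts of mesenchymal origin.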
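Wherever cell number relative to DMSO is given: TDF denotes transformed human dermal fibroblasts of mesenchymal origin.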

| Compound | cell number (HCC1569 [1]) | cell number (TDF [2]) | H1.0 immunofluorescence intensity (TDF [3]) | H1.0 immunofluorescence intensity (HCC1569 [4]) |
| --- | --- | --- | --- | --- |
| COC(=O)c1cc(OC)c2c(c1-c1c(CO)cc(OC)c3c1OCO3)OCO2 | 104 | 99.8 | 98.6 (inactive) | 109 (inactive) |
| CC12CCC(=O)C=C1CCC1C2C(O)CC2(C)C1CCC2(O)C(=O)COC(=O)CCC(=O)[O-].[Na+] (stereo not drawn) [Hydrocortisone 21-hemisuccinate sodium] | 99.5 | 99.5 | 82.6 (inactive) | 125 (inactive) |
| O=c1sn(-c2cccc3ccccc23)c(=O)n1Cc1ccccc1 [4-benzyl-2-(1-naphthyl)-1,2,4-thiadiazolidine-3,5-dione] | 94.9 | 90.9 | 101 (inactive) | 98.8 (inactive) |
| Cn1nnc2c(C(N)=O)ncn2c1=O [Temozolomide] | 105 | 91.4 | 105 (inactive) | 101 (inactive) |
| CCCCCCC=CCCCCCCCC(=O)O [9(E)-Hexadecenoic acid] | 99.8 | 97.4 | 105 (inactive) | 105 (inactive) |
| CCCCCCCCC=CCC=CCC=CCCCC(=O)O [5(Z), 8(Z), 11(Z)-Eicosatrienoic Acid] | 102 ± 2.9 | 105 ± 7.9 | 98.1 (inactive) | 97.8 (inactive) |
| CCCCCCC=CCCCCCCCC(=O)O [9(Z)-Hexadecenoic acid] | 98.8 | 104 | 97.9 (inactive) | 101 (inactive) |
| CCn1cc(C(=O)O)c(=O)c2cc(F)c(N3CCNC(C)C3)c(F)c21.Cl (stereo not drawn) [Lomefloxacin hydrochloride] | 101 | 102 | 92.2 (inactive) | 92.9 (inactive) |
| COc1ccc(C(=O)NCc2ccc(OCCN(C)C)cc2)cc1OC [Itopride] | 101 | 104 | 92 (inactive) | 118 (inactive) |
| CCOC(=O)[C@@H](N)CCC(=O)N[C@@H](CSCc1ccccc1)C(=O)N[C@@H](C(=O)OCC)c1ccccc1 | 97.6 | 100 | 92.9 (inactive) | 109 (inactive) |
| O=[NH+]C=C1C=CN(CN2C=CC(=C[NH+]=O)C=C2)C=C1.[Br-].[Br-] [1,1'-methylenebis(4-(nitrosomethyl)pyridinium) bromide] | 105 | 99 | 89.7 (inactive) | 93.7 (inactive) |
| Cl.O[Si](CCCN1CCCCC1)(c1ccc(F)cc1)C1CCCCC1 (stereo not drawn) [Hexahydro-sila-difenidol hydrochloride, p-fluoro analog] | 97.5 | 88.2 | 102 (inactive) | 105 (inactive) |
| CNC1(C)C2CCC(C2)C1(C)C (stereo not drawn) [Mecamylamine] | 101 | 106 | 83.3 (inactive) | 107 (inactive) |
| Cl.OCC1NCC(O)C(O)C1O (stereo not drawn) [1-Deoxynojirimycin hydrochloride] | 97.8 | 106 | 85.2 (inactive) | 91.8 (inactive) |
| CS(=O)(=O)O.CSc1ccc2c(c1)C(N1CCN(C)CC1)Cc1ccccc1S2 (stereo not drawn) [Methiothepin mesylate] | 91.1 | 102 | 111 (inactive) | 128 (inactive) |
| COc1cc(C=CC(=O)CC(=O)C=Cc2ccc(O)c(OC)c2)ccc1O [Curcumin] | 71.3 | 62.7 | 106 (inactive) | 139 (inactive) |
| COc1c2occc2c(OC)c2c(=O)cc(C)oc12 [Khellin] | 101 | 76.6 | 111 (inactive) | 100 (inactive) |
| CS(=O)(=O)CCNCc1ccc(-c2ccc3ncnc(Nc4ccc(OCc5cccc(F)c5)c(Cl)c4)c3c2)o1 [Lapatinib] | 59.8 | 57.6 | 124 (active) | 151 (active) |
| CNCC(O)c1ccc(O)c(O)c1.O=C(O)C(O)C(O)C(=O)O (single isomer, unassigned; (-)) [(-)-Epinephrine bitartrate] | 100 | 107 | 90.8 (inactive) | 82.3 (inactive) |
| CCCCS(=O)(=O)N[C@@H](Cc1ccc(OCCCCC2CCNCC2)cc1)C(=O)O.Cl.O | 99.8 | 102 | 97.7 (inactive) | 104 (inactive) |
| O=C1NC(=O)C(c2ccccc2)(c2ccccc2)N1 [Phenytoin] | 104 | 98.5 | 95.8 (inactive) | 110 (inactive) |
| CC(C)(N)c1ccc(-c2nc3ccccc3nc2-c2ccccc2)cc1 | 95.6 | 95.3 | 106 (inactive) | 103 (inactive) |
